Results as given in PubChem BioAssay (EPA / NIEHS).
Calls of active or inactive are those of the source. Rule for the calls: active = hit-call score of the fitted dose curve at least 0.9, where 1 is the maximum; inactive = score below 0.9.

Assays:
[1] = read-out: TIMP metallopeptidase inhibitor 1 (TIMP1), TIMP1 (gene 7076); assay: BSK_hDFCGF_TIMP1: BioMAP Diversity Plus: hDFCGF Assay for TIMP metallopeptidase inhibitor 1 (TIMP1) Biomarker Activity (AID 2283062); settings: primary human foreskin fibroblasts; actives raise or lower the signal
How it was run: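 TIMP-1 measured by ELISA 24 h after chemical dosing of primary human skin fibroblasts, with gain or loss fitted relative to DMSO. Parallel SRB staining (560 nm) monitored overt cytotoxicity.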

[2] = read-out: Monokine induced gamma interferon (MIG), CXCL9 (gene 4283); assay: BSK_hDFCGF_MIG: BioMAP Diversity Plus: hDFCGF Assay for Monokine induced gamma interferon (MIG) Biomarker Activity (AID 2283063); settings: primary human foreskin fibroblasts; actives raise or lower the signal
How it was run: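 Human primary foreskin fibroblasts in the hDFCGF system, exposed to test chemical for 24 h; MIG measured by ELISA. Bidirectional curve fitting against DMSO negative control as activity baseline.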

[3] = read-out: Matrix Metallopeptidase 1 (MMP1), MMP1 (gene 4312); assay: BSK_hDFCGF_MMP1: BioMAP Diversity Plus: hDFCGF Assay for Matrix Metallopeptidase 1 (MMP1) Biomarker Activity (AID 2283064); settings: primary human foreskin fibroblasts; actives raise or lower the signal
How it was run: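 Primary human foreskin fibroblasts in the hDFCGF system were dosed with test chemical, and MMP1 was measured by ELISA 24 h later. Values come from bidirectional curve fitting against the DMSO baseline.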

[4] = read-out: Vascular cell adhesion molecule 1 (VCAM1), VCAM1 (gene 7412); assay: BSK_hDFCGF_VCAM1: BioMAP Diversity Plus: hDFCGF Assay for Vascular cell adhesion molecule 1 (VCAM1) Biomarker Activity (AID 2283065); settings: primary human foreskin fibroblasts; actives raise or lower the signal;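 for AC50: VCAM-1 protein level quantified by ELISA after 24 h chemical exposure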
How it was run: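 ELISA readout of VCAM-1 on human dermal fibroblast primary cultures, 24 h after chemical exposure. Gain or loss of signal fitted in both directions against DMSO baseline.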

[5] = read-out: Plasminogen activator inhibitor-1 (PAI1), SERPINE1 (gene 5054); assay: BSK_hDFCGF_PAI1: BioMAP Diversity Plus: hDFCGF Assay for Plasminogen activator inhibitor-1 (PAI1) Biomarker Activity (AID 2283066); settings: primary human foreskin fibroblasts; actives raise or lower the signal
How it was run: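 PAI-1 levels, determined by ELISA, served as the endpoint in human foreskin fibroblast cultures exposed to compound for 24 h, with DMSO as baseline.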

[6] = read-out: Intercellular Adhesion Molecule 1 (ICAM1), ICAM1 (gene 3383); assay: BSK_KF3CT_ICAM1: BioMAP Diversity Plus: KF3CT Assay for Intercellular Adhesion Molecule 1 (ICAM1) Biomarker Activity (AID 2283067); settings: primary human keratinocytes with fibroblasts; actives raise or lower the signal
How it was run: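 Cell-surface ICAM-1 was measured by ELISA 24 h after dosing primary human skin keratinocytes co-cultured with fibroblasts. Parallel SRB staining tracked overt cytotoxicity. Gain or loss of signal was fitted relative to DMSO.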

[7] = read-out: Interferon-gamma inducible Protein 10 (IP10), CXCL10 (gene 3627); assay: BSK_KF3CT_IP10: BioMAP Diversity Plus: KF3CT Assay for Interferon-gamma inducible Protein 10 (IP10) Biomarker Activity (AID 2283068); settings: primary human keratinocytes with fibroblasts; actives raise or lower the signal
How it was run: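 Signal is secreted/surface IP-10 by ELISA in a human primary skin co-culture of keratinocytes and foreskin fibroblasts, taken 24 h post-dosing; DMSO served as negative control.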

[8] = BSK_KF3CT_SRB: Viability Assessment in the BioMAP Diversity Plus: KF3CT Assay (AID 2283069); settings: primary human keratinocytes with fibroblasts;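 note: total protein by sulforhodamine B staining as a cytotoxicity measure; read 24 h after compound addition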
How it was run: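 Human primary keratinocyte plus foreskin fibroblast co-culture exposed to chemicals for 24 h. Total protein measured by 0.1% sulforhodamine B staining after 10% TCA fixation, read at 560 nm; bidirectional fitting versus DMSO baseline.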

[9] = read-out: Interleukin-1 alpha (IL1a), IL1A (gene 3552); assay: BSK_KF3CT_IL1a: BioMAP Diversity Plus: KF3CT Assay for Interleukin-1 alpha (IL1a) Biomarker Activity (AID 2283070); settings: primary human keratinocytes with fibroblasts; actives raise or lower the signal
How it was run: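 Human keratinocyte plus foreskin fibroblast primary co-culture, sampled 24 h after chemical dosing. IL-1a measured by ELISA; responses fitted bidirectionally against DMSO baseline (negative control), so gain or loss of signal both count.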

[10] = read-out: TIMP metallopeptidase inhibitor 2 (TIMP2), TIMP2 (gene 7077); assay: BSK_KF3CT_TIMP2: BioMAP Diversity Plus: KF3CT Assay for TIMP metallopeptidase inhibitor 2 (TIMP2) Biomarker Activity (AID 2283071); settings: primary human keratinocytes with fibroblasts; actives raise or lower the signal
How it was run: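 Keratinocyte–fibroblast co-culture, 24 h exposure; TIMP-2 ELISA, DMSO-normalised bidirectional fit. Parallel SRB (0.1%, TCA-fixed, 560 nm) total-protein staining gauges cytotoxicity.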

[11] = read-out: Transforming growth factor beta 1 (TGFb1), TGFB1 (gene 7040); assay: BSK_KF3CT_TGFb1: BioMAP Diversity Plus: KF3CT Assay for Transforming growth factor beta 1 (TGFb1) Biomarker Activity (AID 2283072); settings: primary human keratinocytes with fibroblasts; actives raise or lower the signal
How it was run: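 Signal changes in either direction, relative to DMSO, define activity here. TGF-b1 is read by ELISA from a human keratinocyte-fibroblast co-culture 24 h post-dose.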

[12] = read-out: C-C motif chemokine 2 (Homo sapiens) (UniProt P13500); assay: BSK_KF3CT_MCP1: BioMAP Diversity Plus: KF3CT Assay for Monocyte Chemoattractant Protein 1 (MCP1/CCL2) Biomarker Activity (AID 2283073); settings: primary human keratinocytes with fibroblasts; actives raise or lower the signal
How it was run: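 ELISA read-out of MCP-1, 24 h post-dose, in primary human skin keratinocytes co-cultured with fibroblasts. Parallel SRB staining monitors cytotoxicity; changes fitted both directions relative to DMSO.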

[13] = read-out: Matrix Metallopeptidase 9 (MMP9), MMP9 (gene 4318); assay: BSK_KF3CT_MMP9: BioMAP Diversity Plus: KF3CT Assay for Matrix Metallopeptidase 9 (MMP9) Biomarker Activity (AID 2283074); settings: primary human keratinocytes with fibroblasts; actives raise or lower the signal;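 for AC50: MMP9 protein level quantified by ELISA in the co-culture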
How it was run: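 Keratinocyte plus foreskin fibroblast human primary skin co-culture was dosed with chemical and MMP-9 was quantified by ELISA 24 h later. Bidirectional curve fitting used DMSO as negative control and activity baseline.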

[14] = read-out: urokinase plasminogen activator (uPA), PLAU (gene 5328); assay: BSK_KF3CT_uPA: BioMAP Diversity Plus: KF3CT Assay for urokinase plasminogen activator (uPA) Biomarker Activity (AID 2283075); settings: primary human keratinocytes with fibroblasts; actives raise or lower the signal
How it was run: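 Human keratinocyte plus foreskin fibroblast primary co-culture exposed to chemical for 24 h. uPA levels were quantified by ELISA, and activity was fitted bidirectionally against a DMSO negative-control baseline.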

CD40, CD40 (gene 958) = assay: BSK_LPS_CD40: BioMAP Diversity Plus: LPS Assay for CD40 Biomarker Activity (AID 2283076); settings: primary human HUVEC with PBMC; actives raise or lower the signal
How it was run: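 In the LPS system of human endothelial cells with peripheral blood mononuclear cells, CD40 levels were read by ELISA 24 h post-treatment. Signal changes in either direction were fitted against the DMSO baseline, with parallel SRB protein staining.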

[15] = read-out: E-selectin (Homo sapiens) (UniProt P16581); assay: BSK_LPS_Eselectin: BioMAP Diversity Plus: LPS Assay for Eselectin Biomarker Activity (AID 2283077); settings: primary human HUVEC with PBMC; actives raise or lower the signal
How it was run: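 E-selectin ELISA on LPS-stimulated endothelial cell/PBMC co-cultures, read 24 h post-treatment; gains and losses fitted against DMSO. Parallel SRB staining (0.1% SRB after 10% TCA fixation, 560 nm) flags overt cytotoxicity.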

[16] = read-out: Interleukin-8 (IL8), CXCL8 (gene 3576); assay: BSK_LPS_IL8: BioMAP Diversity Plus: LPS Assay for Interleukin-8 (IL8) Biomarker Activity (AID 2283078); settings: primary human HUVEC with PBMC; actives raise or lower the signal
How it was run: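 ELISA read-out of IL-8 after 24 h chemical treatment of LPS-activated endothelial/PBMC human primary co-cultures. Changes either up or down relative to DMSO; overt cytotoxicity checked by sulforhodamine B staining in parallel wells.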

[17] = read-out: Interleukin-1 alpha (IL1a), IL1A (gene 3552); assay: BSK_LPS_IL1a: BioMAP Diversity Plus: LPS Assay for Interleukin-1 alpha (IL1a) Biomarker Activity (AID 2283080); settings: primary human HUVEC with PBMC; actives raise or lower the signal
How it was run: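 Readout is IL-1a level by ELISA, 24 h post-dose, fitted as gain or loss relative to DMSO. System: LPS-activated human primary co-culture of vascular endothelium and peripheral blood mononuclear cells, with parallel SRB total-protein cytotoxicity.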

[18] = read-out: Monocyte Chemoattractant Protein-1 (MCP1), CCL2 (gene 6347); assay: BSK_LPS_MCP1: BioMAP Diversity Plus: LPS Assay for Monocyte Chemoattractant Protein-1 (MCP1) Biomarker Activity (AID 2283081); settings: primary human HUVEC with PBMC; actives raise or lower the signal;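 for AC50: secreted MCP-1 protein quantified by ELISA in culture supernatant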
How it was run: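 Secreted MCP-1 read by ELISA at 24 h post-dosing in an LPS-activated co-culture of endothelial cells with peripheral blood mononuclear cells. Fits run in both directions, DMSO as baseline; parallel SRB staining tracks overt cytotoxicity.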

[19] = BSK_LPS_SRB: Viability Assessment in the BioMAP Diversity Plus: LPS Assay (AID 2283079); settings: primary human HUVEC with PBMC;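 note: total protein by sulforhodamine B absorbance as a cytotoxicity measure; measured one day after compound addition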
How it was run: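 SRB viability endpoint: cells fixed with 10% TCA, stained with 0.1% SRB, read at 560 nm, 24 h post-dose. HUVEC/PBMC co-culture; signal change in either direction scored relative to DMSO.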

Measured: AC50

Sequence of E-selectin (Homo sapiens) (P16581 whole entry, looked up): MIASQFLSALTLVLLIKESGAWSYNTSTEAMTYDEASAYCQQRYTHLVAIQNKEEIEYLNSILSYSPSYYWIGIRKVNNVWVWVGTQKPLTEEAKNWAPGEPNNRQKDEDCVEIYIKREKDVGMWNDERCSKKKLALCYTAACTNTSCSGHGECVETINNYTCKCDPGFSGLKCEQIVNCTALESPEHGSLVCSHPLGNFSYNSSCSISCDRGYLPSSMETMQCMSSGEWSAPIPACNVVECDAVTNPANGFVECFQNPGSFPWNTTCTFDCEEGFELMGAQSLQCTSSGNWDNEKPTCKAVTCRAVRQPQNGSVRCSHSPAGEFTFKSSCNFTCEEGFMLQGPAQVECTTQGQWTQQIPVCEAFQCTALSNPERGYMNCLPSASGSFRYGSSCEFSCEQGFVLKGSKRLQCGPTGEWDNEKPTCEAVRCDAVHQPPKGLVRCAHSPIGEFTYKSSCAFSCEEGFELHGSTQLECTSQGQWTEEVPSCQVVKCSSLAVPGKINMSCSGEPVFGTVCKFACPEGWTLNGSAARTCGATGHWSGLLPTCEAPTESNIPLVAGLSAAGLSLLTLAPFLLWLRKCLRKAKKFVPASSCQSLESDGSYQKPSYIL

Cc1cn([C@H]2C=C[C@@H](CO)O2)c(=O)[nH]c1=O
inactive: [1] | [2] | [3] | [4] | [5] | [6] | [7] | [8] | [9] | [10] | [11] | [12] | [13] | [14] | CD40, CD40 (gene 958) | [15] | [16] | [17] | [18]

CC(C)COC(=O)CCCCC(=O)OCC(C)C
inactive: [1] | [2] | [3] | [4] | [5] | [6] | [7] | [8] | [9] | [10] | [11] | [12] | [13] | [14] | CD40, CD40 (gene 958) | [15] | [16] | [19] | [17] | [18]

O=C(O)c1cccnc1
inactive: [1] | [2] | [3] | [4] | [5] | [6] | [7] | [8] | [10] | [11] | [12] | [13] | [14] | CD40, CD40 (gene 958) | [15] | [16] | [19] | [17] | [18]

O=C(O)CN(CC(=O)O)CC(=O)O
inactive: [1] | [2] | [3] | [4] | [5] | [6] | [7] | [8] | [10] | [11] | [12] | [13] | [14] | CD40, CD40 (gene 958) | [15] | [16] | [19] | [17] | [18]

O=C(O)c1[nH]n(-c2ccc(S(=O)(=O)O)cc2)c(=O)c1N=Nc1ccc(S(=O)(=O)O)cc1
inactive: [1] | [2] | [3] | [4] | [5] | [6] | [7] | [8] | [9] | [11] | [12] | [13] | [14] | CD40, CD40 (gene 958) | [15] | [16] | [19] | [17] | [18]

Oc1ccc(O)cc1
inactive: [8] | [10] | [11] | [12] | [14] | CD40, CD40 (gene 958) | [19]
active: [1] 13.4 µM | [2] 18.7 µM | [3] 33 µM | [4] 13.5 µM | [5] 14.7 µM | [6] 6.66 µM | [7] 20 µM | [13] 20 µM | [15] 26.2 µM | [16] 30.7 µM | [17] 8.51 µM | [18] 25.8 µM

O=C1O[C@H]([C@H](O)CO)C(O)=C1O
inactive: [1] | [2] | [3] | [4] | [5] | [6] | [7] | [8] | [9] | [11] | [12] | [13] | [14] | CD40, CD40 (gene 958) | [15] | [16] | [19] | [17] | [18]
